From the supplement of paper PMC11417369
In all, about 25,000 sequences were measured (“ln(normalized median fluorescence intensity)”: median about 7.1, highest 2% from about 10 on). Only a selection was taken, and the highest values are over-represented in it overall.

These sequences were tested on PfSIP2 AP2 domain 1 (GST-tagged) (assay: gcPBM binding intensity (ln(normalized median fluorescence intensity)); higher = stronger DNA binding).
In short: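 Plasmodium falciparum DNA-binding domains carrying a GST tag were expressed in E. coli and applied for 1 h, at about 25 μg on average, to an Agilent 4 × 180k array. The array held primer-extended double-stranded 36-bp intergenic genomic probes together with negative controls, and binding took place in 1× PBS with 1% milk, 0.2 mg/ml BSA, 0.5% salmon testes DNA and 0.03% Triton X-100. An Alexa488 anti-GST antibody detected bound protein, and the array was scanned at 488 nm. Binding intensity is taken as the highest Masliner-normalised natural-log median intensity across replicate spots of either probe orientation.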
“GTAATATTAAAATATACACACATAGAATATATATAT [CACACA_site4391]” was tested, and the “gcPBM binding intensity (ln)” value was 8.8. With “ATATATATATATCACCGTACTTATATAATAACATGA [XGTACX_site4398]” the “gcPBM binding intensity (ln)” value was 9.36. With TATATATATATATGAGTGCATATGTGTAATATAAAA the “gcPBM binding intensity (ln)” value was 9.27. For “ATAATATTTAGGTGTGCACACAAACATACATATATA [CACACA_site9120]”, the “gcPBM binding intensity (ln)” value was 8.81. “TATATAAAAAATAGGTGGTCAACTTAAATATTTTAT [XGTACX_site4495]” was tested, and the “gcPBM binding intensity (ln)” value was 7.16. With “ATGAACATTTATAAATGTACTCACATATATATATTT [XGTACX_site6692]” the “gcPBM binding intensity (ln)” value was 7.02. In the case of “CAAAACAAAGTTGCCGCACACAGATACGCACCCAAG [CACACA_site3455]”, the “gcPBM binding intensity (ln)” value is reported as 11.9. With “ATATATATATTATATGCACACTAATAAGACTATTTA [CACACA_site5880]” the “gcPBM binding intensity (ln)” value was 9.55. For “ATAATTGTTTAAAGGTGTACAATACATATATTTTAA [XGTACX_site3648]”, the “gcPBM binding intensity (ln)” value was 6.91. “TAGAATAAATTAATTACACACGGAATTATATATATA [CACACA_site1616]” was tested, and the “gcPBM binding intensity (ln)” value was 7.83. For “TATATAATAAGATATGCATGCACATGTAAAATGAAT [TGCATGCA_site499]”, the “gcPBM binding intensity (ln)” value was 8.94. In the case of “ATATGAAGTTATATAGTGCACATGTACAACCAAATC [GTGCAC_site9974]”, the “gcPBM binding intensity (ln)” value is reported as 10.4. With “AATGTGTACGCACGCACACACAAAAAAATATATATA [CACACA_site2913]” the “gcPBM binding intensity (ln)” value was 7.24. With “AGTGCATAATATTTATGTACGTATCACATATATTTT [XGTACX_site5166]” the “gcPBM binding intensity (ln)” value was 9.05. In the case of “AAGGCAAGCACTTAAACATGCATATAATAATATCAT [TGCATGCA_site698]”, the “gcPBM binding intensity (ln)” value is reported as 7.36. “TTTTCAAAAATATATACACACATGCATATTACGGTG [CACACA_site775]” was tested, and the “gcPBM binding intensity (ln)” value was 6.98. With “CATACATTATAAGATACATGCATATATCTGAACATA [TGCATGCA_site797]” the “gcPBM binding intensity (ln)” value was 7.02. “ATATAAATTTAATACACACCCAAAAAAAAAAAAAAA [CACACA_site3750]” was tested, and the “gcPBM binding intensity (ln)” value was 6.89. With “AGGTTATAAATAAATACACACATACAAAAATATGAC [CACACA_site4773]” the “gcPBM binding intensity (ln)” value was 6.94. “ATATATATAATAAACACACACATATACATAGATGTA [CACACA_site5841]” was tested, and the “gcPBM binding intensity (ln)” value was 7.49. In the case of “TTATATTAATTTTGTTGTACTATTTGTGCATTAAAT [XGTACX_site4790]”, the “gcPBM binding intensity (ln)” value is reported as 7.42. In the case of “ATATAAACAAAGCAGTGCACGTAAACAAAACATATA [CACACA_negctrl_site1076]”, the “gcPBM binding intensity (ln)” value is reported as 10.4. With “AAATTTATTTCTGTGTGTCCACAAAAAAAAATCTTT [XGTACX_site691]” the “gcPBM binding intensity (ln)” value was 6.91. “CATTTGCACCCGCACACACACATAAAAAGAAAAATA [CACACA_site4350]” was tested, and the “gcPBM binding intensity (ln)” value was 11.6. For “TGTACACCCAGAAATGCACACACATATATATATATA [CACACA_site8716]”, the “gcPBM binding intensity (ln)” value was 9.53. “AATAGTCGTGTGCATACACACCTTAACTATAATATA [CACACA_site6636]” was tested, and the “gcPBM binding intensity (ln)” value was 7.41. “TTAAAAATGAACATATGTACATATATATATATATAT [XGTACX_site7923]” was tested, and the “gcPBM binding intensity (ln)” value was 9.39. With “TATTATATTCTGCTTACACACATATATATATATATA [CACACA_site3060]” the “gcPBM binding intensity (ln)” value was 9.32. With “ATATATATATTTATATTTATATGTAAATATCAACGT [TGCATGCA_negctrl_site32]” the “gcPBM binding intensity (ln)” value was 8.59. In the case of “TTAAATAAAAGGTTTAGTACTTAAAATAAGAAATGA [XGTACX_site6341]”, the “gcPBM binding intensity (ln)” value is reported as 6.91. AAATAGTTGTTAAAGGTGCACAATATGGATATAAGA was tested, and the “gcPBM binding intensity (ln)” value was 11.2. In the case of “AATACAATTTTTAACACACACACAATAATACAGATA [CACACA_site4823]”, the “gcPBM binding intensity (ln)” value is reported as 7.17. With “TTAAATACTAAAAAGTGTACACATACATAAAAAATT [XGTACX_site6261]” the “gcPBM binding intensity (ln)” value was 7.32. “AGTCATATAAATAGTAGTACTGTGTGTGAAGAAAAA [XGTACX_site5056]” was tested, and the “gcPBM binding intensity (ln)” value was 7.42. In the case of “TATTTTTTATATTTATTTATTTAAAGGAGCTTTTCT [GTGCAC_negctrl_site293]”, the “gcPBM binding intensity (ln)” value is reported as 6.67. With “TGTCAATCATATAAATGTACATTTTAAATGAGGTGT [XGTACX_site7391]” the “gcPBM binding intensity (ln)” value was 7.36. “TATTAAATTTATCGGAGTACATTTAAATGTATATAC [XGTACX_site7975]” was tested, and the “gcPBM binding intensity (ln)” value was 7.13. In the case of “TGATATTATATTGTGATGCACTTTAAAAATATAAAG [GTGCAC_site9509]”, the “gcPBM binding intensity (ln)” value is reported as 10.3. For TGTTAAAATTATTTGGTGCACTTGTTTTACCTTATT, the “gcPBM binding intensity (ln)” value was 11.3. In the case of “ACTTTTTTTTTGTGTGTGCACTCGATTATATACATA [GTGCAC_site9846]”, the “gcPBM binding intensity (ln)” value is reported as 10.3. With “ATATTTTTATTTTCTTTACACACCACATAATTTTTT [CACACA_site4060]” the “gcPBM binding intensity (ln)” value was 7.09. “GATATATTTTATATATGTACATACAATGGTAAATAT [XGTACX_site2759]” was tested, and the “gcPBM binding intensity (ln)” value was 7.09. “AAATAATATATTCTATATAATAAATTATAAATATAA [GTGCAC_negctrl_site558]” was tested, and the “gcPBM binding intensity (ln)” value was 6.58. “ATACATCGTATATAAGTGCATATTAAGGTCTTAAGA [GTGCAC_site9560]” was tested, and the “gcPBM binding intensity (ln)” value was 8.11. “GTTATAAATAAATACACACATACAAAAATATGACGT [CACACA_site1154]” was tested, and the “gcPBM binding intensity (ln)” value was 6.94. In the case of TCATTTTAAATATGTGTGCACGTTATAATTTACACA, the “gcPBM binding intensity (ln)” value is reported as 9.54. With “ACAAAAAAAAACGTGGTGCATTAATAATATTGTATA [GTGCAC_site9469]” the “gcPBM binding intensity (ln)” value was 10.3. In the case of “TTTTGTTTTTTCAATGTGCACTTAGGATGTTTTTAT [GTGCAC_site9565]”, the “gcPBM binding intensity (ln)” value is reported as 10.6. In the case of “AATTTATAAATAATTAATTTGATAAATTATAAAGGG [GTGCAC_negctrl_site544]”, the “gcPBM binding intensity (ln)” value is reported as 7.02. For “ATTATATATATATTATGTACATATATTGAAGTGGAT [XGTACX_site5916]”, the “gcPBM binding intensity (ln)” value was 7.56. “CTCAAATGTTATTGTAGTACCTAAAAAATATATTCT [XGTACX_site1970]” was tested, and the “gcPBM binding intensity (ln)” value was 6.97. With “TTTATTTGTTCATGCGTGCACTTGATAACAATGTAC [GTGCAC_site9561]” the “gcPBM binding intensity (ln)” value was 9.9. For “ATATAGTATTAATTTGCATGTCATGTATTAGGTCGA [TGCATGCA_site540]”, the “gcPBM binding intensity (ln)” value was 6.73. In the case of “ATAAGATAGGCATATACACACATTTATTTACAGATA [CACACA_site5754]”, the “gcPBM binding intensity (ln)” value is reported as 6.87. With TTATACAGGACAATAGTGCACATAAATATATGTATA the “gcPBM binding intensity (ln)” value was 10.6. With “AAAAAAAAAAAAAGTGCACACATAAAAATATGATCT [CACACA_site8090]” the “gcPBM binding intensity (ln)” value was 11.2. With ATATATAAATAAATAGTGCATTTTAATATTTAACGT the “gcPBM binding intensity (ln)” value was 9.27. “TTTTCTAAATAAATAGTGCATTTATTATATATACAT [GTGCAC_site9766]” was tested, and the “gcPBM binding intensity (ln)” value was 9.15.
